p53 reactivation: re-activators of mutant p53; Potency, µM (series often up to 92.2 µM), actives largely listed as activators; 0.063% of 320,000 active; H1299 p53-A138V BP100-luciferase reporter, luminescence, 24 h; AID 504706; note: nearly all actives have a fitted effect of over 45% in size
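H1299 (p53-null), stable ts p53-A138V + BP100-Luc; 1000 cells/well, Opti-MEM/10% FBS; cpd 4 pt, 1:5; 24 h, 37 deg C, 5% CO2; detection reagent 10 min RT; luminescence.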
RXFP1 ag: agonists of human relaxin receptor RXFP1. Potency, µM (titrated, usually from 57.5 µM), hits mostly activators. HEK293T-RXFP1 cAMP TR-FRET, 30 min; response scale: percent of porcine relaxin response, buffer zero. Q9HBX9. 0.3% of 370,000 active; note: nearly all actives have a fitted effect of over 60% in size
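Agonist response is measured as cAMP accumulation in an RXFP1-transfected HEK293T line under PDE4 inhibition. Values are scaled between buffer-only and 29 nM porcine relaxin, and EC50s come from standard Hill equation fits.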
gsp antagonist: antagonists of gsp mutant (McCune-Albright syndrome); Potency, µM (series often up to 76.9 µM), actives largely listed as inhibitors; gsp-mutant cells, cAMP HTRF, 30 min; AID 624288; 0.4% of 340,000 active; calls by dose curve; cell line not stated here;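 note: intracellular cAMP measured with PDE inhibitor Ro 20-1724 present during compound exposure; nearly all actives have a fitted effect of over 65% in size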
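G418-selected cells were plated in DMEM/10% FBS for 16-24 h at 37C, then treated with compounds plus the PDE inhibitor […] (300 uM solution added) for 30 min at 37C. Intracellular cAMP was measured by HTRF after 30 min lysis at room temperature.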
RXFP1 antagonist: antagonists of human relaxin receptor RXFP1 | HEK293-RXFP1, relaxin-stimulated cAMP HTRF, 30 min; stronger effect = lower value | 0.59% of 350,000 active | Q9HBX9 | activity change, negative = inhibition, % at 57.5 µM;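 active = activity change of -60% or lower, but not beyond a set lower limit; inconclusive = change between -60% and -40%, or beyond the set limit; inactive = change above -40%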
gsp agonist: activates gsp, the McCune-Albright syndrome mutation; gsp mutant cells, cAMP HTRF, 30 min; 0.13% of 340,000 active; Potency, µM (series often up to 76.9 µM), actives largely listed as activators; active = well fitted activation curve with a large enough effect; inconclusive = small, poorly fitted or top-dose-only effect, or another doubt; inactive = no such curve, though single readings can be large or run the other way; cell line not stated here;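 note: phosphodiesterase inhibitor Ro 20-1724 added with compounds to block cAMP breakdown; nearly all actives have a fitted effect of over 60% in size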
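Cells stably selected in G418 were plated at 2000/well, grown 16-24 hr, then given compounds in DMSO with the PDE inhibitor […] (300 uM solution added) for 30 min at 37C; cAMP was read by HTRF.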
Tb PFK block: blocks T. brucei phosphofructokinase. AID 485367. Potency, µM (titrated, usually from 57.5 µM), hits mostly inhibitors. O15648. 0.17% of 330,000 active. T. brucei PFK, ADP-Glo luminescence; note: nearly all actives have a fitted effect of over 60% in size
Target sequence (O15648 whole entry, looked up): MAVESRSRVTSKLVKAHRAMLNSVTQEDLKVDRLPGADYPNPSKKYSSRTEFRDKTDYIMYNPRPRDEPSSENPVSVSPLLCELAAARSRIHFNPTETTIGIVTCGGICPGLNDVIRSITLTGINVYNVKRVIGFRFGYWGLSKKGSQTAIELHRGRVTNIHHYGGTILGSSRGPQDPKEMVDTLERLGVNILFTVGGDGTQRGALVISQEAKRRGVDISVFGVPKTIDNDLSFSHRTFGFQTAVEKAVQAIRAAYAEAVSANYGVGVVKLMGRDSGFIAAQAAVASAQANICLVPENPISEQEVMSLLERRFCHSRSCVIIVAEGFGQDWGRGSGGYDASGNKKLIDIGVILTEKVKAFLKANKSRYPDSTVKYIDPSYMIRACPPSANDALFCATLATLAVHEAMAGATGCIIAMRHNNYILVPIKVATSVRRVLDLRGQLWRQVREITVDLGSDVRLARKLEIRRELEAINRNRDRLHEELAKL
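1.25 nM PFK with 0.5 mM F6P and 0.1 mM ATP in 0.1 M TEA pH 8.0, 5 mM MgCl2, incubated 45 min at room temperature; ADP measured by ADP-Glo luminescence; compounds titrated up to 57 uM.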
Numbers stand for hits; . = inactive; ? = inconclusive; / = no result shown; [ ] = another dose, or the depositor's remark. This is a sample that favours compounds with a hit; in the whole collection about 1.1% have one here. Unless noted, calls come from the whole dose curve; as a rule, active = well fitted curve in the direction sought with a large enough effect; inconclusive = small, poorly fitted or top-dose-only effect, or another doubt; inactive = no such curve, though single readings can be large; an effect the other way counts as inactive or inconclusive.

SMILES	p53 reactivation	RXFP1 ag	gsp antagonist	RXFP1 antagonist	gsp agonist	Tb PFK block
CN1/C(=C\C=C2C(=O)NC(=S)NC2=O)C(C)(C)c2ccccc21	.	.	50.1µM	.	.	.
CSc1ccc(CN2CCN(C(=O)COc3ccc(C)cc3)CC2)cc1	.	.	.	.	3.16µM	.
CN1CCC2(CC1)CC(NC=O)c1ccccc1O2 (stereo not given)	.	.	/	.	.[15.4 µM]	.
Cc1ccccc1CN1C(=O)CN=C(c2ccccc2)c2cc(Cl)ccc21	/	.	/	-95.5	/	/
O=P(Nc1cccc(Cl)c1)(Oc1ccccc1)Oc1ccccc1	.	.	.	.	.	.
Cn1c(=O)oc2cc(S(=O)(=O)N3CCCC(C(=O)NCc4ccc5c(c4)OCO5)C3)ccc21 (stereo not given)	.	.	.	/	.	.
COc1ccc(CNCCc2c(C)[nH]c3ccc(OC(F)(F)F)cc23)c(OC)c1	.	.	.	-83.4	?	.
N#Cc1ccccc1Cn1cc(C(=O)c2ccco2)c2ccccc21	.	.	.	.	.	.
COc1cc2ccc(=O)oc2c2ccoc12	.	.	.	/	/	.
O=c1[nH]c(=S)[nH]c(O)c1N=Nc1ccc2c(c1)OCCO2	.	.	.	-95.3	.[15.4 µM]	.
O=C(Nc1ccc(Br)cc1)c1cc(Br)cc(Br)c1O	/	/	/	-81.1	/	/
O=C(COc1ccc(S(=O)(=O)N2CCCCC2)cc1)N1CCN(Cc2ccccc2)CC1	.	.	.	.	31.6µM	.
O=C(c1ccc(Cl)cc1)C1CCCN(Cc2ccc3c(c2)OCCO3)C1 (stereo not given)	.	.	.	-73.4	.[15.4 µM]	.
CCC(=NCc1ccc2c(c1)OCO2)c1c(O)n(C2CCCCC2)c(=O)[nH]c1=O	.	.	?	.	.	.
Nc1c(C(=O)NCCc2ccccc2)c2nc3ccccc3nc2n1CCN1CCOCC1	.	.	.	.	.	.
O=[N+]([O-])c1cc(F)c(N2CCCC2)cc1Br	?	.	.	.	.	.
c1ccc(-c2cc(-c3ccccc3)[n+](-c3ccccc3)c(-c3ccccc3)c2)cc1	.	.	50.1µM	?	.[15.4 µM]	.
CCc1ccc(CN2CCN(Cc3ccc(SC)cc3)CC2)cc1	.	.	.	-61.9	.[15.4 µM]	.
Cc1ccc(-c2cc(-c3ccccc3)cc(-c3ccccc3)[n+]2-c2ccccc2)cc1	.	.	50.1µM	/	/	.
Cc1nc2ccccc2c(=O)n1/N=C/c1cc(Br)cc(Br)c1O	/	/	?	-78.9	.	/
COc1ccc2[nH]c(C)c(CCNCc3cc(OC)c(OC)c(OC)c3)c2c1	.	.	.	.	.[15.4 µM]	.
C=CCc1cc(C=C2C(=O)NC(=O)NC2=O)cc(OC)c1OCc1ccc(C(=O)O)cc1	.	.	.	.	.	.
COCCOC(=O)c1c(C)oc2ccc(OC(=O)N(C)C)cc12	.	.	.	.	.	.
ClCc1cccc(Cl)c1	/	/	/	.	/	/
O=C(O)COc1nc(Cl)c(Cl)cc1Cl	/	/	/	.	/	/
SMILES	p53 reactivation	RXFP1 ag	gsp antagonist	RXFP1 antagonist	gsp agonist	Tb PFK block
COc1ccc(-n2c(O)c(/C=C3\C=Nc4ccc(Br)cc43)c(=O)[nH]c2=O)c(OC)c1	.	.	.	-71.2	?	.
COc1ccc(CCNc2nc3ccc(Cl)cc3n3cnnc23)cc1OC	/	?	/	.	/	/
C[n+]1c(-c2ccccc2)cc(-c2ccc(Cl)cc2)cc1-c1ccccc1	.	.	.	-88.3	.	.
CN(C)c1ccc(-[n+]2c(-c3ccccc3)cc(-c3ccccc3)cc2-c2ccccc2)cc1	.	.	.	-105.2	?	.
O=C(NCc1cn2ccccc2n1)c1ccccc1	?	.	.	.	.	.
CCOC(=O)c1cn2nc(OP(=S)(OCC)OCC)cc2nc1C	.	.	.	.	.	.
C=CCc1cc(C=C2C(=O)N(C)C(=O)N(C)C2=O)cc(OCC)c1OCc1ccccc1	.	.	.	-77.0	.	.
CN(C)C(=O)Oc1ccc2c(c1)O/C(=C\c1ccc(Cl)cc1)C2=O	.	.	.	.	.	.
